Test results as given in PubChem BioAssay (EPA / NIEHS).
Activity calls are given as the source filed them. Rule for the calls: active = hit-call score of the fitted dose curve at least 0.9, where 1 is the maximum; inactive = score below 0.9.

How the values were obtained:
[1] = ATG_CRE_CIS: Attagene CIS-FACTORIAL HepG2 Assay for human cAMP Responsive Element (CRE) binding protein 3 (AID 2282926); settings: HepG2 CRE cis-reporter, Attagene multiplexed mRNA; actives raise or lower the signal
Method in brief: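 Readout: fluorescently labelled reporter transcripts resolved by capillary electrophoresis after RT-PCR, taken 24 h post-dosing in transfected HepG2. Endogenous transcription factor activity drives each cis-element reporter; gain or loss of signal fitted relative to DMSO control.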

[2] = target: CCAAT/enhancer-binding protein beta (Homo sapiens) (UniProt P17676); assay: ATG_C_EBP_CIS: Attagene CIS-FACTORIAL HepG2 Assay for human CCAAT/Enhancer Binding Protein (C/EBP) beta (AID 2282927); settings: HepG2 Attagene cis-factorial transcription factor reporter; actives raise or lower the signal
Sequence of CCAAT/enhancer-binding protein beta (Homo sapiens) (P17676 whole entry, looked up): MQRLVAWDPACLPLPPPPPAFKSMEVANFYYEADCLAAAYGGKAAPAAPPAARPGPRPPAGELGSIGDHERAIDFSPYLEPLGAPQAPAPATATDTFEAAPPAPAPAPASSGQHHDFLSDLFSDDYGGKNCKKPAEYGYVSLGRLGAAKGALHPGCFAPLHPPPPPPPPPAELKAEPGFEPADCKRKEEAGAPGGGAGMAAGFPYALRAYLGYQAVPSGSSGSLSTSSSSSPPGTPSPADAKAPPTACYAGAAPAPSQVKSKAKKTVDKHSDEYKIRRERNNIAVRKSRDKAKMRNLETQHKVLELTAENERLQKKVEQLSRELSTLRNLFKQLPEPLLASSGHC
Method in brief: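 Changes in reporter mRNA, rather than exogenous chimeric receptor activity, reflect native C/EBP signalling in transfected HepG2 cells dosed for 24 h; transcripts are detected by RT-PCR and capillary electrophoresis.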

[3] = ATG_CMV_CIS: Attagene CIS-FACTORIAL HepG2 Assay for human CMV (Internal Marker) (AID 2282928); settings: HepG2 CMV promoter reporter, transcription factor profiling; actives raise or lower the signal;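 note: endpoint acts as a background internal control marker rather than a target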
Method in brief: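 Readout: fluorescent reporter cDNA fragments separated by capillary electrophoresis after RT-PCR and HpaI cut. Cells: HepG2 carrying transfected cis-promoter reporter constructs, dosed 24 h. Endpoint serves as background internal-marker control, fit bidirectionally versus DMSO.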

[4] = ATG_DR4_LXR_CIS: Attagene CIS-FACTORIAL HepG2 Assay for human Liver X Receptor (LXR), DR4 submotif (AID 2282929); settings: HepG2 Attagene DR4 cis-reporter, mRNA transcription; actives raise or lower the signal
Method in brief: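 HepG2 cells were transiently transfected with multiple cis-regulated reporter units and dosed for 24 hours. The DR4 reporter mRNA was quantified by RT-PCR, 6-FAM labelling and capillary electrophoresis. Bidirectional fits used DMSO as baseline.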

[5] = target: Aryl hydrocarbon receptor (Homo sapiens) (UniProt P35869); assay: ATG_Ahr_CIS: Attagene CIS-FACTORIAL HepG2 Assay for human Aryl Hydrocarbon Receptor (Ahr) (AID 2282930); settings: HepG2 AhR cis-factorial reporter transcription; actives raise or lower the signal
Sequence of Aryl hydrocarbon receptor (Homo sapiens) (P35869 whole entry, looked up): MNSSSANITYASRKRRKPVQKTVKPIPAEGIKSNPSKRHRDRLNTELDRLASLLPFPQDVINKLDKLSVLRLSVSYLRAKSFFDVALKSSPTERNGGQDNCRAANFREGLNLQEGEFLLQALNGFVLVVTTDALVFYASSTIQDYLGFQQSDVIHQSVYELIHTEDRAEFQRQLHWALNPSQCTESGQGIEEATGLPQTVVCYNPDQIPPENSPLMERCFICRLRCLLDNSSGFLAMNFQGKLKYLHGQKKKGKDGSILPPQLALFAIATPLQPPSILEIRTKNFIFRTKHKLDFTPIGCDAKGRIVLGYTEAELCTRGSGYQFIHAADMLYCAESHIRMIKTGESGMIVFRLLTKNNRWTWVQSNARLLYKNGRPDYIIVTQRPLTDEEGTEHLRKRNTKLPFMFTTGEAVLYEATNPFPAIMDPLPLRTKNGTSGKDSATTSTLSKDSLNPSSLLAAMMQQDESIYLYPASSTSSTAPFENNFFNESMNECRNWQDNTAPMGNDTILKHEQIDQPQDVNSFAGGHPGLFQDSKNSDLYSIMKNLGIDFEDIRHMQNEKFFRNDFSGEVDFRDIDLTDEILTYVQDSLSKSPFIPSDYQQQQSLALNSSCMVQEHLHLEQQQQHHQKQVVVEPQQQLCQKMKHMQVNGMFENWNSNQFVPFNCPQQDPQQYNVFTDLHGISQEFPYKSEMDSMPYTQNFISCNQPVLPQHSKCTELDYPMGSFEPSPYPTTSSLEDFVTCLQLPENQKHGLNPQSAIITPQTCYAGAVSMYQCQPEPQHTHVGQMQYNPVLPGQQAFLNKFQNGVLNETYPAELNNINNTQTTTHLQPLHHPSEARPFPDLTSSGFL
Method in brief: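 HepG2, transient MRTU (cis) transfection, 24 h exposure. RNA → cDNA → PCR → 6-FAM primer extension → HpaI 2 h 37 C → CE. Fit: bidirectional, DMSO baseline.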

[6] = ATG_AP_2_CIS: Attagene CIS-FACTORIAL HepG2 Assay for human Activator Protein 2 (AP-2) (AID 2282932); settings: HepG2 AP-2 cis-reporter, Attagene transcription factor profiling; actives raise or lower the signal
Method in brief: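 Endogenous transcription factor activity is reported through transfected multiplex reporter constructs in HepG2, after 24 h of compound exposure. Transcripts were quantified by RT-PCR and capillary electrophoresis of fluorescent fragments. Bidirectional fit against DMSO.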

[7] = ATG_BRE_CIS: Attagene CIS-FACTORIAL HepG2 Assay for human Bone Morphogenetic Protein (BMP) Response Element (BRE) (AID 2282933); settings: HepG2 BMP response element reporter, Attagene transcription factor profiling; actives raise or lower the signal
Method in brief: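 Endogenous transcription factor activity at a BMP response element was monitored in transfected HepG2 cells 24 h after dosing. Fluorescent RT-PCR products were resolved by capillary electrophoresis, and activity was fitted in both directions versus DMSO.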

[8] = target: Transcription factor E2F1 (Homo sapiens) (UniProt Q01094); assay: ATG_E2F_CIS: Attagene CIS-FACTORIAL HepG2 Assay for human E2F Transcription Factor 1 (AID 2282935); settings: HepG2 Attagene cis-reporter, E2F reporter RNA transcripts; actives raise or lower the signal
Sequence of Transcription factor E2F1 (Homo sapiens) (Q01094 whole entry, looked up): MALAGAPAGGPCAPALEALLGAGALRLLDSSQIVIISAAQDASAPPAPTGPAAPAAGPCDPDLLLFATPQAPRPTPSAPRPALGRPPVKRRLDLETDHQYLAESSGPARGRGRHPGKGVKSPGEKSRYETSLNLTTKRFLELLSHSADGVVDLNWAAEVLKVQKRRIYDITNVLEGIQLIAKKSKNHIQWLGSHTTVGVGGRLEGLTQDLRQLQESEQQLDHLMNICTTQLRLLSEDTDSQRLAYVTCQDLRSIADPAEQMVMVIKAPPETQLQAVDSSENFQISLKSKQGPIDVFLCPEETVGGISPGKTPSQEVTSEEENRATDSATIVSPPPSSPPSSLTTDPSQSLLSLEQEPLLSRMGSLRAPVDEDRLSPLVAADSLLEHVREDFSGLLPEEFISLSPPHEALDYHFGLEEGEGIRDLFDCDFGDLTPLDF
Method in brief: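 Gain or loss of reporter transcript, fitted against DMSO, reflects E2F1-driven transcription. Transiently transfected HepG2 dosed 24 h before RNA isolation. Quantified by fluorescent RT-PCR products separated by capillary electrophoresis.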

[9] = ATG_E_Box_CIS: Attagene CIS-FACTORIAL HepG2 Assay for human Enhancer Box (E-box) (AID 2282936); settings: HepG2 E-box cis-reporter transcription, actives raise or lower the signal
Method in brief: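 E-box-driven reporter transcripts measured in transiently transfected HepG2 after 24 h exposure: RNA reverse-transcribed, PCR-amplified, fluorescently labelled, digested and resolved by capillary electrophoresis. Gain or loss relative to DMSO.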

[10] = ATG_M_61_CIS: Attagene CIS-FACTORIAL HepG2 Assay for M61 Transcription Factor (Internal Marker) (AID 2282937); settings: HepG2 Attagene CIS-FACTORIAL M61 internal marker reporter; actives raise or lower the signal
Method in brief: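 HepG2 cells transiently transfected with multiplexed cis-promoter reporter units reporting endogenous transcription factor activity, measured 24 h after dosing. Reporter mRNA quantified by RT-PCR and capillary electrophoresis; bidirectional fit against DMSO baseline.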

[11] = ATG_EGR_CIS: Attagene CIS-FACTORIAL HepG2 Assay for human Early Growth Response 1 (EGR1) (AID 2282938); settings: HepG2 Attagene CIS-FACTORIAL EGR reporter mRNA; actives raise or lower the signal
Method in brief: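 HepG2 cells transiently transfected with cis-element-driven multiplexed reporter units, dosed for 24 h. EGR1-element reporter mRNA quantified by RT-PCR, 6-FAM labelling, HpaI digestion and capillary electrophoresis; bidirectional fit versus DMSO.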

[12] = ATG_M_19_CIS: Attagene CIS-FACTORIAL HepG2 Assay for M19 Transcription Factor (Internal Marker) (AID 2282939); settings: HepG2 Attagene CIS-FACTORIAL M19 internal marker reporter; actives raise or lower the signal
Method in brief: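 Background-control endpoint from a multiplexed HepG2 reporter panel. Cells carrying cis-regulated reporter constructs are treated 24 h, then reporter transcripts are amplified, fluorescently labelled and sized by capillary electrophoresis. DMSO defines baseline.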

[13] = ATG_ERE_CIS: Attagene CIS-FACTORIAL HepG2 Assay for Estrogen Response Element (ERE) (AID 2282940); settings: HepG2 ERE cis-reporter, Attagene RNA transcript; actives raise or lower the signal
Method in brief: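 Cells used were human hepatoma HepG2, transfected with multiple reporter transcription units under cis-regulatory promoters. Reporter mRNA, read 24 h post-dosing via fluorescent RT-PCR products on capillary electrophoresis, was fitted bidirectionally relative to DMSO.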

[14] = ATG_Ets_CIS: Attagene CIS-FACTORIAL HepG2 Assay for human Erythroblast Transformation Specific (ETS) (AID 2282941); settings: HepG2 ETS cis-reporter transcription, actives raise or lower the signal
Method in brief: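 RT-PCR/capillary electrophoresis fluorescence read-out of reporter mRNA; HepG2 transient multi-reporter transfection; 24 h compound exposure; gain or loss of signal fitted bidirectionally relative to DMSO.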

[15] = target: Hepatocyte nuclear factor 3-beta (Homo sapiens) (UniProt Q9Y261); assay: ATG_FoxA2_CIS: Attagene CIS-FACTORIAL HepG2 Assay for human Forkhead box A2 (FOXA2) (AID 2282942); settings: HepG2 cis-reporter transcription factor activity, 24 h; actives raise or lower the signal
Sequence of Hepatocyte nuclear factor 3-beta (Homo sapiens) (Q9Y261 whole entry, looked up): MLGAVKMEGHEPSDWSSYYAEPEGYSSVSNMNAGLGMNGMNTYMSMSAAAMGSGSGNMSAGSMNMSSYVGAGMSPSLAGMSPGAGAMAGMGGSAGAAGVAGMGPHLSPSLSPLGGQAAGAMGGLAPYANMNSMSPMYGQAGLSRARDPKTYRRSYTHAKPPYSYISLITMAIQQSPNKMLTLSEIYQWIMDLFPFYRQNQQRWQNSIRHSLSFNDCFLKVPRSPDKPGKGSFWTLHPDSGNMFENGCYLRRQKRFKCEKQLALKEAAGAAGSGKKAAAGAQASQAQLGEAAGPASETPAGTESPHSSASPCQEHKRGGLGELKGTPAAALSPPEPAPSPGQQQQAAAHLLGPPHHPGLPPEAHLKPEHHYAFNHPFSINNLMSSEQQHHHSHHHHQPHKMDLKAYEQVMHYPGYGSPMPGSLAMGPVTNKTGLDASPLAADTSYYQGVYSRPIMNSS
Method in brief: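 HepG2 transiently transfected with a multiplexed cis-promoter reporter library read endogenous FOXA2 activity. After 24 h compound exposure, reporter mRNA was quantified by RT-PCR, HpaI digestion and capillary electrophoresis. Bidirectional fit against DMSO.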

[16] = ATG_GATA_CIS: Attagene CIS-FACTORIAL HepG2 Assay for human GATA Binding Protein (AID 2282944); settings: HepG2 GATA cis-element reporter, Attagene multiplex mRNA; actives raise or lower the signal
Method in brief: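 Endogenous transcription factor activity was captured through cis-promoter-driven reporters in transfected HepG2 cells. After 24 h exposure, reporter transcripts were quantified by RT-PCR with fluorescent capillary electrophoresis, and responses fitted both directions against DMSO.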

[17] = ATG_GLI_CIS: Attagene CIS-FACTORIAL HepG2 Assay for human Zinc Finger Protein GLI1 (AID 2282945); settings: HepG2, Attagene cis-factorial reporter mRNA, GLI element; actives raise or lower the signal
Method in brief: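 Bidirectional curve fits relative to DMSO, using reporter mRNA levels from RT-PCR plus capillary electrophoresis. Cells were HepG2 transiently carrying cis-regulated reporter constructs, harvested 24 h after dosing.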

[18] = ATG_AP_1_CIS: Attagene CIS-FACTORIAL HepG2 Assay for human Activator Protein 1 (AP-1) (AID 2282931); settings: HepG2 Attagene cis-factorial AP-1 reporter mRNA; actives raise or lower the signal
Method in brief: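 HepG2 cells transiently transfected with cis-element-driven reporter transcription units, dosed for 24 hours. Reporter mRNA measured by RT-PCR, 6-FAM labelling, HpaI digestion and capillary electrophoresis. Bidirectional fitting against DMSO baseline.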

[19] = ATG_FoxO_CIS: Attagene CIS-FACTORIAL HepG2 Assay for human Forkhead box O (FoxO) (AID 2282943); settings: HepG2 Attagene cis-reporter, FoxO element, mRNA; actives raise or lower the signal
Method in brief: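 Human hepatoma HepG2 cells carry transiently introduced reporter transcription units controlled by cis promoter elements. Chemical treatment lasted 24 h, and mRNA signal was compared with DMSO.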

[20] = target: Retinoic acid receptor alpha (Homo sapiens) (UniProt P10276); assay: ATG_DR5_RAR_CIS: Attagene CIS-FACTORIAL HepG2 Assay for human Retinoic Acid Receptor Alpha (RARE), DR5 submotif (AID 2282934); settings: HepG2 Attagene cis-factorial RARE DR5 reporter, mRNA; actives raise or lower the signal
Sequence of Retinoic acid receptor alpha (Homo sapiens) (P10276 whole entry, looked up): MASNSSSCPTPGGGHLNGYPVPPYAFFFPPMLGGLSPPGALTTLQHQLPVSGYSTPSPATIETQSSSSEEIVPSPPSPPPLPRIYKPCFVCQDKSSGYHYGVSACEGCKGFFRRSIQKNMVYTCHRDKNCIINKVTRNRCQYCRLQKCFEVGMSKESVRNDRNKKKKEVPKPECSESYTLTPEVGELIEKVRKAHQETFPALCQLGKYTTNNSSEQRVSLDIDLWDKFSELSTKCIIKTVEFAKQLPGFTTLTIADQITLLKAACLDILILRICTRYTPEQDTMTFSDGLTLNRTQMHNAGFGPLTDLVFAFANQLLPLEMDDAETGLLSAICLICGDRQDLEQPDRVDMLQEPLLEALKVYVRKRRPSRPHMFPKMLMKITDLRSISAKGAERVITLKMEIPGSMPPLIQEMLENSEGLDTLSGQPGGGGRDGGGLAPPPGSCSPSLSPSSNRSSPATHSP
Method in brief: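 HepG2, transient cis-reporter transfection, 24 h exposure. mRNA readout: RT-PCR, FAM label, HpaI cut, capillary electrophoresis. DMSO baseline, gain/loss fitting.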

Measured: AC50

O=Cc1ccc(F)cc1
inactive: [1] | [2] | [3] | [4] | [5] | [6] | [7] | [8] | [9] | [10] | [11] | [12] | [13] | [14] | [15] | [16] | [17]

OC[C@H]1O[C@H](O[C@]2(CCl)O[C@H](CCl)[C@@H](O)[C@@H]2O)[C@H](O)[C@@H](O)[C@H]1Cl
inactive: [1] | [2] | [3] | [4] | [5] | [18] | [7] | [8] | [9] | [10] | [11] | [12] | [14] | [15] | [19] | [16] | [17]

CCCCCCCCCOC(C)=O
inactive: [1] | [2] | [3] | [4] | [5] | [18] | [7] | [8] | [9] | [10] | [11] | [12] | [13] | [15] | [19] | [16] | [17]

O=C(O)COCCN1CCN(C(c2ccccc2)c2ccc(Cl)cc2)CC1 (stereo unspecified)
inactive: [1] | [2] | [3] | [4] | [5] | [6] | [7] | [8] | [9] | [10] | [11] | [12] | [14] | [19] | [16] | [17]
active: [13] 18.8 µM

CC(=O)Nc1ccccc1O
inactive: [1] | [2] | [4] | [18] | [6] | [7] | [8] | [9] | [10] | [11] | [12] | [14] | [15] | [16] | [17]
active: [5] 20.7 µM

Cc1ccc(Nc2ccc(O)c3c2C(=O)c2ccccc2C3=O)cc1
inactive: [1] | [2] | [4] | [5] | [18] | [7] | [8] | [10] | [11] | [12] | [13] | [14] | [15] | [16] | [17]
active: [9] 20.3 µM

C=CC(=O)OCCn1c(=O)n(CCOC(=O)C=C)c(=O)n(CCOC(=O)C=C)c1=O
inactive: [1] | [2] | [7] | [8] | [10] | [12] | [14] | [19] | [16] | [17]
active: [4] 16.5 µM | [5] 3.42 µM | [18] 53.6 µM | [6] 20 µM | [9] 18.9 µM | [11] 11.2 µM | [15] 52.4 µM

CCCOCC(C)O (stereo unspecified)
inactive: [1] | [2] | [4] | [18] | [6] | [7] | [20] | [8] | [9] | [10] | [11] | [12] | [14] | [15] | [19] | [16] | [17]

CC(C)Oc1ccccc1O
active: [5] 47.8 µM
inactive: [1] | [2] | [4] | [6] | [7] | [8] | [9] | [10] | [11] | [12] | [13] | [14] | [15] | [19] | [16] | [17]

NCCCCCCN
inactive: [1] | [2] | [4] | [5] | [18] | [6] | [7] | [20] | [8] | [9] | [10] | [11] | [12] | [14] | [15] | [16] | [17]

CC(C)(CO)[N+](=O)[O-]
inactive: [1] | [2] | [4] | [6] | [7] | [8] | [9] | [10] | [11] | [12] | [14] | [15] | [19] | [16] | [17]

CC(O)C(C)O (stereo unspecified)
inactive: [1] | [2] | [4] | [6] | [7] | [8] | [9] | [10] | [11] | [12] | [14] | [15] | [19] | [16] | [17]

O=C1c2ccccc2C(=O)N1SC1CCCCC1
inactive: [1] | [2] | [8] | [9] | [10] | [15] | [17]
active: [4] 170 µM | [5] 26.9 µM | [18] 84.5 µM | [6] 129 µM | [7] 75.1 µM | [11] 65.6 µM | [12] 186 µM | [13] 66.4 µM | [14] 159 µM | [19] 172 µM | [16] 144 µM
